Test results reported in PubChem BioAssay (NCATS).
Inconclusive results are not listed. Where a call stands in place of a potency, no number is given. The source made the active and inactive calls. Calls follow the shape of the dose curve; as a rule, active = well fitted inhibition curve with a large enough effect; inconclusive = small, poorly fitted or top-dose-only effect; inactive = no such curve, though single readings can be large or run the other way.

experiment: BET inhibitor-based combinations targeting novel dependencies in MECOM-rearranged (r) AML: OCI-AML3 cell line (AID 2202232); details: CellTiter-Glo luminescence, 48 h; Potency: OCI-AML3 viability; series mostly up to 46 µM; also: nearly all actives have a fitted effect of over 35% in size
Outline: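 Here, 11-point titrations of each agent were applied to 500 seeded cells and incubated 48 hr; CellTiter-Glo signal, scaled against DMSO and empty wells, was integrated as AUC, then Z-scored within the individual line.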
Potency is read from the fitted curve at half-maximal effect.

SMILES | Potency
CC(C)(C)C(=O)Oc1ccc(S(=O)(=O)Nc2ccccc2C(=O)NCC(=O)O)cc1 | inactive
COc1ccc(Cc2nccc3cc(OC)c(OC)cc23)cc1OC | 8.33 µM (active)
CC(C)COCC(CN(Cc1ccccc1)c1ccccc1)N1CCCC1 (stereo not drawn) | 18.6 µM (active)
NCCc1cnc[nH]1 | inactive
Nc1nc2c(ncn2COCCO)c(=O)[nH]1 | inactive
NS(=O)(=O)c1cc2c(cc1Cl)NCNS2(=O)=O | inactive
C[C@H](Cc1ccc(O)c(O)c1)[C@@H](C)Cc1ccc(O)c(O)c1 | 3.32 µM (active)
CC1=C(/C=C/C(C)=C/C=C/C(C)=C/C(=O)O)C(C)(C)CCC1 | 7.42 µM (active)

experiment: BET inhibitor-based combinations targeting novel dependencies in MECOM-rearranged (r) AML: MV-4-11 cell line (AID 2202233); details: MV-4-11 AML viability, CellTiter-Glo luminescence, 48 h; series mostly up to 46 µM; also: nearly all actives have a fitted effect of over 45% in size
Outline: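 Normalized to DMSO and empty-well controls, the luminescence data from CellTiter-Glo after 48 hr drug exposure were fitted across 11 concentrations. Reported metrics are area under the dose-response curve and its Z-transformed form.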

SMILES | Potency
CC(C)(C)C(=O)Oc1ccc(S(=O)(=O)Nc2ccccc2C(=O)NCC(=O)O)cc1 | inactive
CC(C)COCC(CN(Cc1ccccc1)c1ccccc1)N1CCCC1 (stereo not drawn) | 26.3 µM (active)
COc1ccc(C2CNC(=O)C2)cc1OC1CCCC1 (stereo not drawn) | inactive
Cc1cc(C)c(/C=C2\C(=O)Nc3ccccc32)[nH]1 | 0.742 µM (active)
NCCc1cnc[nH]1 | 8.33 µM (active)
Nc1nc2c(ncn2COCCO)c(=O)[nH]1 | inactive
NS(=O)(=O)c1cc2c(cc1Cl)NCNS2(=O)=O | inactive
COc1ccc([C@@H]2Sc3ccccc3N(CCN(C)C)C(=O)[C@@H]2OC(C)=O)cc1 | inactive
C[C@H](Cc1ccc(O)c(O)c1)[C@@H](C)Cc1ccc(O)c(O)c1 | 2.95 µM (active)
CC1=C(/C=C/C(C)=C/C=C/C(C)=C/C(=O)O)C(C)(C)CCC1 | 0.59 µM (active)
